Screening results deposited in PubChem by National Center for Advancing Translational Sciences (NCATS).
The list is not random: actives were taken first. Their share in the collection is about 6%.
D1 PAM – enhances dopamine response at the human D1 receptor | potentiation, % at 10 µM | AID 504651 | HEK293 TREx D1 cells, calcium flux, dopamine EC20 potentiation | actives 0.036% (n = 360,000); in the data active = potentiation above about 30%
DRD3 antagonist – D3 dopamine receptor (human) antagonism; P35462; D3R cells, DiscoveRx beta-arrestin luminescence, antagonist mode; hits give low values; max response, negative = inhibition, %; actives 2.5% (n = 360,000); in the data active = max response below about -50%; inconclusive = no clear call, values can overlap the other calls
Target sequence (P35462 whole entry, looked up): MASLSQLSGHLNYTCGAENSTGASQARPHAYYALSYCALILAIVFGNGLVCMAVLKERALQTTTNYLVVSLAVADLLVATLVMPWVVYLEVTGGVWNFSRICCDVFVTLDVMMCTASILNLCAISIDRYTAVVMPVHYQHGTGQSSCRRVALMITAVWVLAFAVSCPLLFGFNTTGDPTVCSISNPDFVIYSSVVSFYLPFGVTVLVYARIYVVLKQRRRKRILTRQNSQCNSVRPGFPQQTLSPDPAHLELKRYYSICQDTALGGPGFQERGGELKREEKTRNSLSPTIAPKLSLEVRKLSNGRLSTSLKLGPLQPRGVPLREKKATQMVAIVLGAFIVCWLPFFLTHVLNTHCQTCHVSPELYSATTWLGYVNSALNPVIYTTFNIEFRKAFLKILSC
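Cells expressing the human receptor were seeded at 1500 cells/well, incubated overnight at 37 degrees C in 5% CO2, then exposed to library compounds with dopamine controls for 90 minutes at 37 degrees C before luminescent detection.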
D1 antagonist – antagonists of human D1 dopamine receptor; P21728; HEK293 TREx D1 cells, calcium flux, dopamine EC80; hits give low values; activity change, negative = inhibition, % at 10 µM; actives 3.2% (n = 360,000); AID 504652; in the data active = activity change below about -30%
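Compound effects on dopamine-evoked calcium signalling were measured in tetracycline-induced HEK293 Trex D1 cells. Dopamine at EC80 followed a 180 s compound pre-read, and fluorescence was tracked kinetically for 180 s more.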
D1 ag – activates the human D1 dopamine receptor; AID 504660; P21728; actives 1% (n = 360,000); activation, % at 2 µM; HEK293 T-REx D1 cells, calcium flux, agonist mode; in the data active = activation above about 30%
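Inducible HEK293 T-REx D1 cells, force-coupled to calcium signalling, were plated at 4000 cells/well with tetracycline and held overnight at 30 C. After no-wash calcium dye loading, compound-evoked calcium rise over 180 s flagged agonists.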
DRD3 agonist – D3 dopamine receptor (human) agonism; P35462; D3R DiscoveRx beta-arrestin cells, luminescence, 90 min; max activation, %; actives 0.58% (n = 410,000); in the data active = max activation above about 30%
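Agonist mode: compounds and dopamine controls were applied to plated cells for 90 min at 37 degrees C after an overnight attachment at 1500 cells/well. Luminescent read-out followed 30 - 60 minutes at room temperature with DiscoveRx detection reagent.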
Large screens that a line does not name were inactive.

CC1CN(c2nc3ccccn3c(=O)c2C=O)CC(C)O1 (configuration not stated)	D1 antagonist -33.9
Cc1cccc(OCCn2nnc3sc4c(c3c2=O)CCCC4)c1	none (no result: DRD3 antagonist)
COc1ccccc1N1CCN(C(=O)CN2C(=O)C3CCCCC3C2=O)CC1 (configuration not stated)	none
COc1cc(NCCCC(C)N)c2ncccc2c1 (configuration not stated)	DRD3 antagonist -54.1
CCOC(=O)CCNCc1ccc(OC)c(OC)c1	none
C(=C\c1ccccc1)/CN1CCN(C(CCc2ccccc2)c2nnnn2C2CCCCC2)CC1 (configuration not stated)	DRD3 antagonist -59 (no result: D1 PAM, D1 antagonist, D1 ag)
Cc1ccc(C)c(N2CCN(S(=O)(=O)c3ccc(-c4cnc(C5CC5)o4)cc3)CC2)c1	none (no result: DRD3 antagonist)
Cc1ccc(NC(=O)c2cnn(-c3ccccc3)c2C)c(C)c1	D1 antagonist -58.0
Cc1ccc(CN2C(=O)CSC2c2ccc(F)cc2)cc1 (configuration not stated)	D1 antagonist -39.1
Cc1occc1C(=O)N/N=C/c1sc(N2CCOCC2)nc1-c1ccccc1	DRD3 antagonist -54
CC(C(=O)Nc1cc(Cl)cc(Cl)c1)N1CCCC1 (configuration not stated)	DRD3 antagonist -110, D1 ag 33
O=C(NCc1cccc(Cl)c1)c1ccc(NC(=O)N2CC3CCCN3c3ccccc32)cc1 (configuration not stated)	none (no result: DRD3 antagonist)
CCOc1ccc(-c2nnc3sc(COc4ccc(C)cc4)nn23)cc1	none
COc1ccc(N2CCN(S(=O)(=O)c3ccc4c(c3)CC(C)N4C(C)=O)CC2)cc1 (configuration not stated)	none (no result: DRD3 antagonist)
Cc1oc2ncn(CC(C)C)c(=O)c2c1C(=O)Nc1cc(F)ccc1F	none (no result: DRD3 antagonist)
COc1ccc(CCn2c(SCC(=O)Nc3cc(C)on3)nc3ccccc3c2=O)cc1OC	none
Cc1cc(=O)n2nc(N3CCCC(C(=O)NCCc4ccc(Cl)cc4)C3)sc2n1 (configuration not stated)	DRD3 antagonist inconclusive, D1 antagonist -35
C=CCn1c(SCC(=O)Nc2ccc(C(=O)O)cc2)nc2scc(-c3ccccc3)c2c1=O	DRD3 antagonist -70.6 (no result: D1 PAM, D1 antagonist, D1 ag)
Cc1cc(Br)cn2c(Cc3ccsc3)c(-c3ccco3)nc12	DRD3 antagonist -55.6 (no result: D1 PAM, D1 antagonist, D1 ag)
CCCC1C(C(=O)OCC)=C(C)NC(C)=C1C(=O)OCC	D1 antagonist -50
O=C(NCc1cccnc1)NC1(C(F)(F)F)Oc2ccccc2O1	D1 antagonist -42.4
COc1cc2nc(CN3CCN(S(=O)(=O)c4ccccc4C(F)(F)F)CC3)[nH]c(=O)c2cc1OC	none (no result: D1 PAM, D1 antagonist, D1 ag)
C=CCSc1nc2ccccc2n1C(=O)/C=C/c1ccc(OC)c(OC)c1	none
COc1ccccc1C(=O)Nc1ccccc1SCc1cc(=O)c2ccccc2[nH]1	none (no result: DRD3 antagonist)
CSc1nc(NCC(C)C)c2c3c(sc2n1)CN(C)CC3	DRD3 antagonist -72
CCCn1c(N2CCN(C)CC2)nc2c1c(=O)[nH]c(=O)n2C	D1 antagonist -31
Cc1ccccc1CNC(=O)c1cnc2sc(N3CCOCC3)nn2c1=O	none (no result: DRD3 antagonist)
CCN1CCN(C(c2ccccc2)c2nnnn2Cc2ccccc2)CC1 (configuration not stated)	none
CC(C)(C)c1ccc(C(=O)N2CCN(C(=O)c3ccco3)CC2)cc1	D1 antagonist -30
CC(C)(C)C(=O)C1=C(O)C(=O)N(Cc2ccccc2)C1c1ccccc1F (configuration not stated)	D1 ag 54
O=C(Cn1cc(S(=O)(=O)N2CCCC2)c(S(=O)(=O)N2CCCC2)c1)Nc1ccccc1	none (no result: DRD3 antagonist)
CC[C@@]12C(=O)N(c3ccc(OC)cc3)C(=O)N1[C@H](c1ccc(Cl)cc1)[C@@H]1C(=O)N(C3CCCCC3)C(=O)[C@@H]12	DRD3 antagonist -57
CC1CCN(S(=O)(=O)c2ccc3c(c2)CCN3)CC1	none (no result: DRD3 antagonist)
C[N+]1(C)[C@@H]2CC(OC(=O)C(O)(c3cccs3)c3cccs3)C[C@H]1[C@@H]1O[C@@H]12 (some centres not stated)	none (no result: D1 PAM, DRD3 antagonist, D1 antagonist, D1 ag)
FC(F)(F)c1cccc(NC(=S)NNC(=S)Nc2cccc(C(F)(F)F)c2)c1	D1 antagonist -33.6 (no result: DRD3 antagonist, DRD3 agonist)
CCOC(=O)c1c(C)[nH]c(C)c1S(=O)(=O)N1CCCC(C(=O)N2CCN(c3cccc(C)c3C)CC2)C1 (configuration not stated)	none (no result: DRD3 antagonist)
COC(=O)c1ccccc1COc1cccn2c(N(C)CC3CC3)c(C)nc12	none (no result: D1 PAM, D1 antagonist, D1 ag)
CN1C(C(=O)c2ccccc2)=C(N)c2ccccc2S1(=O)=O	none
C1=C(c2ccccc2)CCN(c2ncnc3nc[nH]c23)C1	D1 antagonist -66
Cc1noc(/C=C/N(C)C)c1S(=O)(=O)N1CCCC(C(=O)NCc2ccc(Cl)cc2)C1 (configuration not stated)	none
Cc1cc(N/C(=N\S(=O)(=O)c2ccc(F)cc2F)c2ccccc2)no1	none (no result: D1 antagonist)
Cc1cc(C)cc(NC(=O)Cn2nnc(C(=O)Nc3cc(C)cc(C)c3)c2N)c1	none (no result: DRD3 antagonist)
c1ccc(SCCN2CCN(c3ccccc3)CC2)cc1	DRD3 antagonist -102.9
